Laboratory results reported in PubChem BioAssay (NCI).
This is part of a sample that, as a whole, favours compounds with a hit. Of some 83,000 tested, about 20% had one in any assay.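 Results are percent growth after 48 hours of single-concentration exposure. 100 means growth as in untreated cells, lower positive values show inhibition; negative values down to -100 show cell death.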 Unmarked numbers belong to inactive results. Activity calls are given as the source filed them. How the source made its calls: active means growth percent below 10; inactive means the rest.

Experiments:
Assay in all cases: NCI-60 one-dose screen, 48 h (100 = growth as untreated, 0 = no growth, -100 = all killed)
Conditions in all cases: 10 µM unless noted
[1] = test system: SK-MEL-2 melanoma
[2] = test system: EKVX NSCLC
[3] = test system: SN12C renal
[4] = test system: UO-31 renal
[5] = test system: ACHN renal
[6] = test system: CAKI-1 renal
[7] = test system: CCRF-CEM leukemia
[8] = test system: MOLT-4 leukemia
[9] = test system: A498 renal
[10] = test system: TK-10 renal

Compound	growth [1]	growth [2]	growth [3]	growth [4]	growth [5]	growth [6]	growth [7]	growth [8]	growth [9]	growth [10]
Cc1[nH]c(-c2nc3ccccc3[nH]2)c(C)c1C(=O)N1CCOCC1	99.6%	91.2%	86.8%	82.2%	98.3%	101%	112%	105%		
COc1cc2c(cc1OC)-c1ccc3cc4c(cc3c1N(CCCn1ccnc1)C2)OCO4	37.7%	98.2%	18.1%	80.8%			1.56% (active)	2.11% (active)	85.2%	
COc1cc2oc3cc(C)oc(=O)c3c2cc1OC	97.2%	102%	92.8%		94%	86.4%	112%	95%	86.3%	96.7%
C=C(C)[C@@H]1CC[C@]2(CNCCO)CC[C@]3(C)[C@H](CC[C@@H]4[C@@]5(C)CCC(N)[C@@](C)(CO)[C@@H]5CC[C@]43C)[C@@H]12 (some centres not stated)	-19% (active)	40%	-11.4% (active)		54.4%	71.2%	-38.7% (active)		78.1%	-47.4% (active)
CC(C)c1ccc(C(=O)OC(=O)c2ccc(C(C)C)cc2)cc1	92.4%	99.7%	98.7%	83.9%	96%	67.7%	66.8%	66.2%	92.1%	
COc1ccc(C2CC(c3ccc4ccccc4c3)=NN2c2nc(O)c(C3=c4cc(Cl)ccc4=NC3=O)s2)cc1 (configuration not stated)	-77% (active)	-74.3% (active)	-30.5% (active)	-85% (active)	-63.8% (active)	-50.4% (active)	-19% (active)	-21.5% (active)	-84.3% (active)	
CC(C)(C)CC(C)(C)Nc1c(-c2ccc(-c3ccccc3)cc2)nc2cnccn12	72.2%	92.7%	98.7%	68.8%	100%	76.1%	72.9%	62.5%	75.9%	
CCOC(=O)Cc1csc2nc(-c3ccccc3)nn12	114%	105%	106%	97%	99.7%	111%	103%	111%	90.4%	
CCOC(=O)C(=CNc1ccccc1[N+](=O)[O-])C(=O)OCC	101%	114%	94.2%	78.2%	86%	98.9%	93.7%	96.1%	64.1%	
CC[C@@H](C[C@H](CCO)c1ccccc1)c1cc2ccccc2o1	81.3%	103%	95.8%	88.8%	99.1%	77.4%	90.7%	79.9%	104%	
Cc1ccc(-n2nnc(C3=NCCc4c3[nH]c3ccc(Cl)cc43)c2C)cc1	62.6%	70.8%	81.6%	57.8%	57.2%		27.8%	49.6%	66.5%	
CN1CCN(C2=C(Cl)C(=O)c3ccccc3C2=O)CC1	45.8%	89.3%	79.1%	75.4%	82.9%		75.5%	79.7%	88.6%	
CCOC(=O)c1ccc(-c2ccc3cc(OC)ccc3c2)nc1C	102%	99.4%	101%	93.9%		114%	95.3%	78%	99.8%	
COc1cc2ccccc2cc1C(=O)NC(=S)Nc1ccc(-c2nc3ccccc3[nH]2)cc1	105%	89.9%	83.4%	89.8%	99.2%	90.7%	79.2%	91.1%		
COc1cc(-c2cc(-c3ccc(Nc4nc(Nc5ccccc5)nc(Nc5ccc(Cl)cc5)n4)cc3)nc(N)n2)cc(OC)c1OC	59.5%	59.4%	70.7%	43.1%	59.7%	60.7%	28.2%	38.4%		
C[C@@H]1CC[C@@H]2[C@@H]1[C@H](OC(=O)/C=C/c1ccccc1)[C@]1(C3CCCCC3)C[C@@H](NC(=O)CO)[C@@]2(C)O1	95.9%	98.4%	59.2%	72.1%	50.2%	91.7%	99.2%	88.9%	44.9%	
CCN(CCO)CC(=O)c1cc(Cl)cc(Cl)c1Cl	92.4%	105%	100%	93.5%			82.9%	90.5%	102%	86.7%
COc1cc2c(O)n(CCCn3ccnc3)c3c4cnc5cccc(c(=O)c3c2cc1OC)c54	71%	49.6%	19.2%	64.7%	27.2%	66.4%	11%	4.13% (active)	21.5%	
CCN(CC)CCNc1ccc(C)c2sc3cc(C)ccc3c(=O)c12	55.7%	81.3%	53.8%	41%			34%	30.6%	84.8%	
[2H]c1nc(Nc2ncc(F)c(-c3cc(F)c4nc(C)n(C(C)C)c4c3)n2)c([2H])c([2H])c1CN1CCN(C([2H])([2H])C([2H])([2H])[2H])CC1	50.1%	51.7%	54.3%	23.2%			35.2%	21.1%	44.3%	21.6%
C=CC(=O)N[C@@H](Cc1ccc(-c2cc(Cl)cc(Cl)c2)cc1)[C@@H](O)[C@H](O)C(=O)O	97%	93%	95.7%	84%	100%	91.6%	105%	93.3%		
Cc1cc(C(c2ccccc2)c2ccccc2)ccc1NS(=O)(=O)c1ccccc1	104%	83.5%	95.3%	82.3%	106%	89.3%	82.4%	59.7%	102%	
O=C1c2ccccc2C2(c3ccc(O)cc3)c3ccccc3Oc3cccc1c32 (configuration not stated)	25.4%	45.7%	37.5%	45.7%	43.4%	45.9%	14.8%	24.8%	47.1%	
CN(CCC(=O)/C(=C\c1ccccc1)c1ccc(Cl)cc1)Cc1ccccc1	58.4%	86.8%	-9.91% (active)	-40.9% (active)	-43.3% (active)	22.5%	-7.82% (active)	6.05% (active)	46.1%	
CCOC(=O)c1c(C)nc2c(c1N)/C(=C/c1cc(OC)c(OC)c(OC)c1)C(=O)N2c1ccc(OC)cc1	67.1%	93.2%	36.2%	55.7%			8.45% (active)	17.6%	82.2%	77.4%
CC(C)N(CCOC(=O)Nc1ccccc1Cl)C(C)C	104%	99.7%	99.1%	85.1%			83.7%	88.6%	109%	
CC(C)(C)Nc1c(-c2c3ccccc3cc3ccccc23)nc2ccccn12	77.1%	70.1%	82.3%	49.8%	77.8%	50.1%	61.7%	45.5%	88.2%	
CCN(CC)CCCNC(=O)c1ccc(N)cc1O	100%	103%	101%	69.7%	98.3%	106%	-32.8% (active)	91%	56.2%	
O=C(Nc1ccccc1)c1sc(-c2cccc(C(F)(F)F)c2)cc1O	33.4%	81.5%	83.7%	77.6%	79.5%	74.6%	87.4%	87.7%	51.2%	
COc1ccc(C2CC(c3ccccc3)=NN2c2nc(C)c(C(C)=O)s2)cc1 (configuration not stated)	98.4%	94.6%	105%	77.4%	95.5%	86.6%	96.3%	102%		
